# According to publication PMC4552634, “A New Set of Chemical Starting Points with Plasmodium falciparum Transmission-Blocking Potential for Antimalarial Drug Discovery” (PLoS ONE, 2015):
# System: P. falciparum stage V gametocytes
# Parameters: BacTiter-Glo ATP luminescence viability of purified stage V gametocytes in 384-well plates, per cent inhibition versus DMSO
# Conditions: 48 h, 5 µM; inhibitor
# Experimental: Once purified, gametocytes were counted using a Neubauer chamber, and the density was adjusted to 2.5 x 10^5 gametocytes/mL. Fifty μL of the gametocyte suspension (1.25 x 10^4 gametocytes) were added to each well of the 384-well plate containing the compounds, using a Multidrop combi (Thermo Electron Corporation). Plates were shaken for 5 sec to homogenize and then incubated at 37°C for 48 h in an atmosphere of 5% CO2, 5% O2, 90% N2. The ATP level of each well was determined using the BacTiter-Glo reagent (Promega) according to the recommendations of the manufacturer. The BacTiter-Glo assay generates a ‘glow-type’ luminescent signal produced by the luciferase reaction, which consists of mono-oxygenation of luciferin catalyzed by luciferase in the presence of Mg^2+, ATP and molecular oxygen. The luminescence was measured using a plate reader (Victor V, Perkin Elmer). […] The background value was subtracted from every other value of the assay prior to further calculation. The average of 16 replicates of vehicle control (0.5% or 0.1% DMSO) represents 100% of signal. Related to this value, each test concentration was calculated as percentage of control. All the calculations were done using MS Excel software. The compounds which presented inhibition ≥ 90% at 5 μM were progressed to the assay at 1 μM. […]
row,Compound,% Inhibition
1,CCC1CN2CCc3cc(OC)c(OC)cc3C2CC1CC1NCCc2cc(OC)c(OC)cc21 (centres unmarked) [TCMDC-125849],100.9%
2,CC[C@H]1CN2CCc3cc(OC)c(OC)cc3[C@@H]2C[C@@H]1C[C@H]1NCCc2cc(OC)c(OC)cc21 [TCMDC-125531],96.47%
